Some test systems named below: HT29 colon; SNB-75 CNS; SNB-19 CNS; U251 CNS; PC-3 prostate; UACC-62 melanoma; LOX IMVI melanoma; SK-MEL-28 melanoma; SK-MEL-2 melanoma; SK-MEL-5 melanoma.
Holding throughout (assay): NCI-60 one-dose screen, 48 h (100 = growth as untreated, 0 = no growth, -100 = all killed)
Common to all, as to conditions: 10 µM

These results are taken from PubChem BioAssay (NCI).

SMILES strings stand for the structures. The panel holds about 83,000 compounds, 20% with a hit somewhere; the sample as a whole holds those more often.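 Values shown are percent growth following 48 h exposure of cells in 96-well plates to a single concentration of compound; below 10 was considered active.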 Unmarked numbers belong to inactive results. Activity calls are given as the source filed them.

In the case of `COc1ccc(OC)c(NC(=O)c2sc3nc4c(cc3c2N)C(=O)CCC4)c1`, the growth with HT29 colon is 106%; with SNB-75 CNS, 87.2%; in the assay on SNB-19 CNS, 82.2%; in the assay on U251 CNS it was 94.5%; in the assay on PC-3 prostate, 80.4%; in the assay on UACC-62 melanoma, 75.3%. The figures for the growth in the assay with LOX IMVI melanoma, with SK-MEL-28 melanoma and in the assay on SK-MEL-2 melanoma were 90.8%, 83.7% and 94.1%, respectively.
Regarding `COc1ccccc1CNCCN1C(=O)c2ccc3c4c(ccc(c24)C1=O)C(=O)N(CCNCc1ccccc1OC)C3=O`, the growth with HT29 colon was -36.1% (active); with SNB-75 CNS, -96.1% (active); in the assay with SNB-19 CNS, -91.4% (active); with U251 CNS, -81.4% (active); in the assay on PC-3 prostate it was -75.4% (active); in the assay with SK-MEL-5 melanoma, -100% (active). Also, the figures for the growth in the assay with UACC-62 melanoma, in the assay with LOX IMVI melanoma and with SK-MEL-2 melanoma were -93.3% (active), -82.3% (active) and -74.6% (active), respectively.
With `O=C(Nc1cccc(-n2cc(-c3ccncc3)c(-c3ccc(O)c(Cl)c3)n2)c1)Nc1ccc(Cl)c(Cl)c1`, the growth was 37.8% with HT29 colon; 7.7% (active) in the assay with SNB-75 CNS; 38.2% in the assay with SNB-19 CNS; -70.9% (active) in the assay with U251 CNS; -7.87% (active) in the assay on PC-3 prostate; -43% (active) in the assay with UACC-62 melanoma. Besides, the growth in the assay with LOX IMVI melanoma was -34.4% (active); in the assay on SK-MEL-28 melanoma it was -21.5% (active).
With `COC(=O)c1ccc(=O)oc1`, the growth in the assay with HT29 colon was 113%; in the assay with SNB-75 CNS it was 91.1%; in the assay on SNB-19 CNS it was 103%; in the assay on U251 CNS it was 97.4%; in the assay with PC-3 prostate, 91.5%; with SK-MEL-5 melanoma, 103%. Also, the growth is 93.6% in the assay with UACC-62 melanoma, 98.4% in the assay on LOX IMVI melanoma and 91.9% in the assay on SK-MEL-2 melanoma.
In the case of `O=C(Nc1cccc(-n2cc(-c3ccncc3)c(-c3ccc(O)c(Cl)c3)n2)c1)c1ccc(Cl)c(Cl)c1`, the growth with HT29 colon is 69.8%; in the assay on SNB-75 CNS it was 38.5%; with SNB-19 CNS, 72.8%; in the assay on U251 CNS, 11%; with PC-3 prostate, 37.9%; with UACC-62 melanoma it was 51.1%. Further, the growth in the assay with LOX IMVI melanoma was 53%; in the assay on SK-MEL-28 melanoma it was 47.6%.
In the case of `O=C(CC(c1ccccc1)N1CCOCC1)c1ccccc1` (configuration not stated), the growth with HT29 colon is 90.1%; with SNB-75 CNS, 85.8%; in the assay with SNB-19 CNS, 85%; in the assay with U251 CNS it was 80.8%; in the assay on PC-3 prostate, 72.1%; in the assay on SK-MEL-5 melanoma, 97.2%. In addition, the growth in the assay with UACC-62 melanoma is 93.6%; in the assay with LOX IMVI melanoma, 89%; with SK-MEL-2 melanoma, 94.7%.
For the compound `O=C(Cc1csc2nc(-c3ccc(Cl)cc3)cn12)N/N=C/c1ccccc1O`, the growth was 82.1% in the assay on HT29 colon; 68.6% in the assay with SNB-75 CNS; 60.8% with SNB-19 CNS; 42.2% with U251 CNS; 55.2% in the assay with PC-3 prostate; 45.8% in the assay with SK-MEL-5 melanoma. Also, the results for the growth with UACC-62 melanoma, in the assay with LOX IMVI melanoma and in the assay on SK-MEL-2 melanoma were 46%, 38.6% and 75.8%, respectively.
With `O=C(CCCCCCC(=O)Nc1cccnc1)NO`, the growth is 13.2% in the assay on HT29 colon; -13.5% (active) in the assay on SNB-75 CNS; 68.1% in the assay on SNB-19 CNS; 42.2% with U251 CNS; 26.3% in the assay with PC-3 prostate; 15.3% in the assay with SK-MEL-5 melanoma. The growth in the assay on UACC-62 melanoma is 25.3%; with LOX IMVI melanoma, 62.4%; with SK-MEL-2 melanoma, 28.8%.
For `C=C(NC(=O)C(=C)NC(=O)c1csc(C2=NC3c4csc(n4)C4NC(=O)c5csc(n5)C(C(C)(O)C(C)O)NC(=O)C5CSC(=N5)/C(=C/C)NC(=O)C(C(C)O)NC(=O)c5csc(n5)C3(CC2)NC(=O)C(C)NC(=O)C(=C)NC(=O)C(=C)NC(=O)C(C(C)C)NC2C=Cc3c(C(C)O)cc(nc3C2O)C(=O)OC4C)n1)C(N)=O` (configuration not stated), the growth is -2.13% (active) in the assay on HT29 colon; -10.9% (active) in the assay on SNB-75 CNS; 16.8% with SNB-19 CNS; -46% (active) in the assay on U251 CNS; 9.64% (active) in the assay on PC-3 prostate; -56.2% (active) with SK-MEL-5 melanoma. Besides, the values for the growth with UACC-62 melanoma, in the assay with LOX IMVI melanoma and in the assay with SK-MEL-2 melanoma were 5.94% (active), -52.7% (active) and -17.7% (active), respectively.
As for `O=C(C[n+]1ccccc1)c1ccc2ccccc2c1`, the growth with HT29 colon was 92%; with SNB-75 CNS it was 75.1%; in the assay on SNB-19 CNS it was 99.5%; with U251 CNS, 95.3%; in the assay with PC-3 prostate, 87.8%; in the assay with SK-MEL-5 melanoma it was 102%. Also, the values for the growth in the assay on UACC-62 melanoma, in the assay with LOX IMVI melanoma and in the assay on SK-MEL-2 melanoma were 96%, 99.8% and 112%, respectively.
As to `O=C(O)CN1C(=O)c2cccc3cccc(c23)C1=O`, the growth with HT29 colon was 100%; with SNB-75 CNS, 89.4%; in the assay with SNB-19 CNS, 99.2%; in the assay with U251 CNS, 97.4%; with PC-3 prostate it was 104%; in the assay on UACC-62 melanoma, 100%. Moreover, the growth is 98.6% in the assay on LOX IMVI melanoma, 109% in the assay on SK-MEL-28 melanoma and 111% in the assay on SK-MEL-2 melanoma.
Consider `C=C(Cl)[C@@](Cl)(CBr)CC[C@@H](Br)C(C)(C)Cl`, for which the growth with HT29 colon is -88.2% (active); in the assay on SNB-75 CNS, -96.8% (active); with SNB-19 CNS, -74.9% (active); in the assay with U251 CNS it was -97.9% (active); in the assay on PC-3 prostate, -92.7% (active); in the assay on SK-MEL-5 melanoma it was 87.9%. Besides, the growth is -25.9% (active) in the assay with UACC-62 melanoma, 94.5% with LOX IMVI melanoma and -30.8% (active) in the assay with SK-MEL-2 melanoma.
Turning to `N#Cc1c(C#N)c(SSc2c(C#N)c(C#N)c(N)n2-c2ccccc2)n(-c2ccccc2)c1N`, the growth with HT29 colon was 101%; in the assay with SNB-75 CNS, 71.7%; with SNB-19 CNS, 103%; in the assay with U251 CNS, 114%; with PC-3 prostate, 49%; in the assay with SK-MEL-5 melanoma, 96.7%. In addition, the growth was 94.8% in the assay with UACC-62 melanoma, 96.4% in the assay with LOX IMVI melanoma and 98.5% with SK-MEL-2 melanoma.
As to `COc1cc(Cl)cc(-c2nn(-c3cccc(NC(=O)c4ccc(N5CCOCC5)c(C(F)(F)F)c4)c3)cc2-c2ccncc2)c1`, the growth with HT29 colon is 21.2%; with SNB-75 CNS, 34.9%; in the assay with SNB-19 CNS it was 75.5%; with U251 CNS it was 32.3%; in the assay with SK-MEL-5 melanoma, 71.5%; in the assay on UACC-62 melanoma it was 67.8%. The growth is 47.3% with LOX IMVI melanoma, 53.2% in the assay with SK-MEL-28 melanoma and 64.9% with SK-MEL-2 melanoma.
With `O=C1OCC2=C1C(c1cccc(Br)c1)c1cc3c(cc1N2CCO)CCC3` (configuration not stated), the growth with HT29 colon is -12.1% (active); with SNB-75 CNS, 37.5%; in the assay with SNB-19 CNS, 28.8%; in the assay on U251 CNS, 5.68% (active); in the assay with SK-MEL-5 melanoma, -12.6% (active); in the assay on UACC-62 melanoma it was 20.2%. Also, the growth in the assay on LOX IMVI melanoma is 15.5%; in the assay on SK-MEL-28 melanoma it was 62%.
